Hit rate of the full screen: of about 2,200 compounds, about 530 (24%) were called active.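 How the source made its calls: active means inhibition above a set limit at one or more concentrations of the dose series; inactive means inhibition under that limit at every dose.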 Only a sample is shown. Results with a measured potency or affinity are listed apart.
Test: S. Typhimurium nonspecific reporter signal inhibition – Salmonella Typhimurium, GFP fluorescence, counter-screen for PhoP regulon inhibitor project, dose response (AID 2401);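 further: S. typhimurium with Mg-insensitive nmpC-GFP reporter grown at 10 µM Mg2+; drop in reporter fluorescence reflects general culture growth inhibition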
Settings: 4 h; series mostly up to 150 µM

Compound | outcome
Cc1ccc(-c2nc3ccccc3s2)cc1S(=O)(=O)N1CCCC1 | inactive
CCOC(=O)Cc1ccc2sc(-c3ccccc3)nc2c1 | inactive
COc1ccc(C2=NOC(C(=O)Nc3ccc(C)cc3)C2)cc1OC (configuration not stated) | inactive
COc1cccc(C2CC(c3ccccc3OC)n3nc(N)nc3N2)c1 (configuration not stated) | inactive
CCCc1cc(C(=O)NNC(=S)NC(C)c2ccccc2)cs1 (configuration not stated) | inactive
Cc1ccc(-n2sc3ccccc3c2=O)cc1S(=O)(=O)N1CCCCC1 | inactive
CCNC(=O)COC(=O)CCC(=O)c1cccs1 | inactive
FC(F)(F)c1cc(C(F)(F)F)c2ccc(Oc3ccccc3)nc2n1 | inactive
O=C(Cc1ccccc1)NCc1ccc(F)cc1 | inactive
Fc1ccccc1COc1ccc(Br)cc1CNCc1ccncc1 | inactive
O=C(Nc1ccc(S(=O)(=O)Nc2nccs2)cc1)c1cc(-c2ccccc2)nc2ccccc12 | inactive
COc1ccc(C(C)=O)c2c(O)cccc12 | inactive
CC1(C)CC(=O)C2=C(C1)OC1=C(C(=O)CC(C)(C)C1)C2c1ccc(O)cc1O | inactive
c1ccc(-n2cnc3cc(NCc4ccccn4)ccc32)cc1 | inactive
CCOC(=O)C1(S(=O)(=O)c2ccccc2)CCN(Cc2ccc(Cl)cc2)CC1 | inactive
O=C(Nc1ccc2c(c1)oc1ccccc12)N1CCOCC1 | inactive
CCOc1ccccc1OCC(=O)Nc1ccc(S(=O)(=O)Nc2nc(C)cc(C)n2)cc1 | inactive
Cc1ccc(SC(c2ccc(C)cc2)C(Cn2cncn2)C(=O)c2ccccc2)cc1 (configuration not stated) | inactive
CN(C)c1nc(N)nc(Cn2ccnc2)n1 | inactive
N/C(=N\OC(=O)c1cccs1)C1(c2ccc(Cl)cc2Cl)CC1 | inactive
C=CCc1ccccc1OCC(O)CN1CCN(CCN2C(=O)c3cccc4cccc(c34)C2=O)CC1 (configuration not stated) | inactive
COc1cccc(C2CC(=O)Nc3cc(OC)c(OC)c(OC)c32)c1OC (configuration not stated) | inactive
COc1cc(C2Nc3cccc4cccc(c34)N2)cc(OC)c1O | inactive

Compound | outcome
C=C(C)Cn1c(CCn2c3ccccc3c3ccccc32)n[nH]c1=S | inactive
CN(C(=O)c1cccc(C#N)c1)c1nnc(-c2cnccn2)s1 | inactive
Cn1c(CC(=O)Nc2ccc(Cl)c(Cl)c2)nnc1SCC(=O)Nc1nccs1 | inactive
Cc1cc2ncn(CC(O)COc3cccc(C(=O)O)c3)c2cc1C (configuration not stated) | inactive
N#Cc1c(N)nc(SCC(=O)NC2CCCCC2)c(C#N)c1-c1ccc(Cl)cc1 | inactive
Fc1cccc(NCc2cn3ccccc3n2)c1 | inactive
O=S(=O)(c1ccc(N2CCCC2c2nc3ccccc3s2)nc1)N1CCOCC1 (configuration not stated) | inactive
Nc1nnc(Sc2ccc(Cl)cc2[N+](=O)[O-])s1 | inactive
CN(c1cccc(Cl)c1)S(=O)(=O)c1cccc(C(=O)Nc2nc3ccccc3[nH]2)c1 | inactive
CCN(CC)c1ccc(/C=N/NC(=S)NCc2ccccc2)c(O)c1 | inactive
C#CCn1cc(/C=N/Nc2nc3ccccc3[nH]2)c2ccccc21 | inactive
C(=C\c1ccccc1)/C=N/Nc1nc2ccccc2[nH]1 | inactive
COc1ccc(/C=C/c2nc3ccccc3n2Cc2ccccc2OC)cc1 | inactive
COc1ccccc1NC(=O)Cn1nnc(-c2ccccc2NC(=O)c2cccs2)n1 | inactive
COC(=O)CSc1nnc(-c2ccco2)n1Cc1ccco1 | inactive
Cc1cccc(-n2nc3c(c2NC(=O)c2ccco2)CSC3)c1C | inactive
C/C(=N/Nc1nc(-c2ccc(Cl)cc2)cs1)c1cccs1 | inactive
CCN(CC)CC(=O)Nc1nc(-c2ccc(Cl)cc2)cs1 | inactive
O=C(C[n+]1cc(-c2ccccc2)n2c1CCCCC2)c1ccc(Cl)cc1 | inactive
COc1ccc(OC)c(NC(=S)NCCCN2CCOCC2)c1 | inactive
CN(CCNS(=O)(=O)c1ccc2c(c1)oc(=O)n2C)Cc1ccccc1 | inactive
Cc1cc(C)c(C#N)c(SCC(O)CS(=O)(=O)Cc2ccccc2)n1 (configuration not stated) | inactive
O=C(CSC1CCCCC1)Nc1ccccc1Br | inactive

Compound | outcome
Cc1ccc(C(=O)Oc2ccc(C(=O)COC(=O)c3cnccn3)cc2)cc1 | inactive
O=C(NC1CCCCC1)C(c1ccncc1)N(Cc1ccccc1)C(=O)c1ccc(-c2ccccc2)[nH]1 (configuration not stated) | inactive
Clc1ccccc1OCCn1ccnc1 | inactive
Cc1ccc(C(=O)NCc2ccc(Cl)cc2)o1 | inactive
S=C(Nc1ccc2snnc2c1)N1CCN(c2ccccn2)CC1 | inactive
CC1CN(C(=O)CCc2ccccc2)C(C)CN1C(=O)CCc1ccccc1 (configuration not stated) | inactive
Cc1ccc(NC(=S)NC(NC(=O)c2ccco2)C(Cl)(Cl)Cl)cc1 (configuration not stated) | inactive
O=C(NC(NC(=S)Nc1ccc(Cl)cc1)C(Cl)(Cl)Cl)c1ccco1 (configuration not stated) | inactive
O=c1c(Br)c(Br)cnn1-c1ccccc1 | inactive
Clc1ccc(-c2csc3ncnc(N4CCc5ccccc5C4)c23)cc1 | inactive
CCOC(=O)c1sc2nccc(N(C)C)c2c1N=CNOCc1c(F)cccc1Cl | inactive
O=C(NC(c1ccc(Cl)cc1)c1c(O)ccc2ccccc12)c1ccccc1 (configuration not stated) | inactive
Cc1ccc2cccnc2c1NC(=S)NC(=O)c1ccccc1 | inactive
CCCCCn1c(C(C)NC(=O)CCC)nc2ccccc21 (configuration not stated) | inactive
O=C(Cc1ccccc1)NC1c2ccccc2-c2ccccc21 | inactive
O=C(CSc1nnc(-c2ccc(O)cc2)n1-c1ccccc1)CC(=O)Nc1ccccc1 | inactive
O=C(OCC1COc2ccccc2O1)c1ccccc1F (configuration not stated) | inactive
CC1=C(C(=O)OCC2CCCO2)C(c2cccc(C(F)(F)F)c2)C2=C(CC(c3ccco3)CC2=O)N1 (configuration not stated) | inactive
O=S(=O)(Nc1ccc(Cc2ccncc2)cc1)c1ccc(Br)s1 | inactive
Cn1ncc(N=Cc2ccccc2O)c1C(=O)Nc1ccccc1 | inactive
N#CC1=C(N)Oc2c(O)cc3ccccc3c2C1c1ccsc1 (configuration not stated) | inactive
O=C(CSCc1ccccc1)Nc1ccc2c(c1)OCO2 | inactive
CCOc1cc(CNn2cnnc2)ccc1OCC(=O)NC1CCCCC1 | inactive

Compound | outcome
O=C(CCCNS(=O)(=O)c1ccccc1)NCc1ccco1 | inactive
Cc1ccc(C(=O)Nc2ccc3c(c2)OCO3)o1 | inactive
Clc1ccc(-c2cnc3n2CCC3)cc1 | inactive
Clc1ccc(C[n+]2cc(-c3ccc(Cl)cc3)n3c2CCC3)cc1 | inactive
COC(=O)Cc1c(O)ccn(Cc2ccc(F)cc2)c1=O | inactive
O=C(O)Cn1cc(C(=O)c2ccco2)c2ccccc21 | inactive
CCn1cc(C(=O)O)c(=O)c2cc(OC)ccc21 | inactive
O=C(Nc1ccc(NC(=O)C23CC4CC(CC(C4)C2)C3)cn1)c1ccco1 | inactive
Oc1ccc(-c2n[nH]c(=S)n2-c2ccc3c(c2)OCCO3)c(O)c1 | inactive
Nn1c(COc2cccc(Br)c2)nnc1SCC(=O)N1CCc2ccccc2C1 | inactive
c1ccc2c(C3=NNC(=NC4CC4)SC3)c[nH]c2c1 | inactive
O=C(Nc1cnn(Cc2ccc(Cl)cc2Cl)c1)c1noc2c1CCCC2 | inactive
CC(=O)c1c(N2CCN(C(=O)C3CCCO3)CC2)nc(=S)n(-c2ccccc2)c1C (configuration not stated) | inactive
Nc1ccccc1NC1=CC(=O)CC(c2ccco2)C1 (configuration not stated) | inactive
CCOC(=O)C1=NNC2(c3ccc(Cl)cc3)C(=O)N(c3cc(C)cc(C)c3)C(=O)C12 (configuration not stated) | inactive
NC1=NC(=Nc2ccc(Cl)cc2)c2ccccc21 | inactive
C=CCNCC#CCOc1ccc(OC)cc1 | inactive
O=C1NC2=C(CCc3ccccc32)C(c2ccc(Br)cc2)N1 (configuration not stated) | inactive
Cc1nc(C(=O)Nc2ccc(Cl)cc2)nn1-c1ccc([N+](=O)[O-])cc1 | inactive
O=c1[nH]c2cc3c(cc2cc1CN(CCc1ccccc1)Cc1nnnn1CC1CCCO1)OCO3 (configuration not stated) | inactive
Cc1cc(-c2csc(NC(=O)c3ccc(S(=O)(=O)N(C)C)cc3)n2)c(C)n1-c1ccccc1 | inactive
Cc1cc(C(=O)NCc2ccco2)no1 | inactive
COc1ccc(-c2cc(-c3ccc(OC)c(OC)c3)n[nH]2)c(O)c1 | inactive

Compound | outcome
COCCNC(=O)c1ccccc1NS(=O)(=O)c1ccc(Br)s1 | inactive
Cc1cccn2cc(CSc3nnc(Nc4ccc(C(C)C)cc4)s3)nc12 | inactive
CCC(CC)C(=O)N1c2ccc(F)cc2CCC1C (configuration not stated) | inactive
CC1(C)CC(=O)C2=C(C1)N(Cc1ccccc1)C(=O)C2(O)C(F)(F)F (configuration not stated) | inactive
COc1ccc(CNc2nc3c(c(=O)[nH]c(=O)n3C)n2CCCc2ccccc2)cc1 | inactive
COC(=O)c1cc(C#N)c(Oc2cccc(C)c2C)nc1C | inactive
COC(=O)CN1C(c2ccc(OC)cc2)=Nc2ccc(Cl)cc2C1c1ccccc1 (configuration not stated) | inactive
CCCCn1c(O)c(C(CC)=Nc2ccc3c(c2)CCC3)c(=O)[nH]c1=O | inactive
Cc1ccc(C(=O)N2CC3(C(C)C)CN(C(=O)c4ccc(C)cc4)CC(C(C)C)(C2)C3=O)cc1 | inactive
Cc1ccc(C(=O)C(OC(=O)COc2ccccc2C)c2ccccc2)cc1 (configuration not stated) | inactive
Cc1cc(C)c(NC(=O)COc2ccccc2C(=O)Nc2ccc3c(c2)oc2ccccc23)c(C)c1 | inactive
CC1(C)CC(=O)C=C(Nc2ccccc2NC(=O)c2cnccn2)C1 | inactive
COc1cc(C2NC(=O)NC(c3ccccc3)=C2C(C)=O)ccc1OCC(=O)O (configuration not stated) | inactive
Cc1c(/C=C/C(=O)c2ccccc2)cnn1C | inactive
Cc1ccc(C(=O)c2ccccc2C(=O)O)c(O)c1 | inactive
COc1cccc(OC)c1C(=O)NC(=S)Nc1cc(-c2nc3ccccc3[nH]2)ccc1Cl | inactive
Cc1cc(C=O)c(C)n1-c1ccc(Oc2ccc([N+](=O)[O-])cn2)cc1 | inactive
CCCn1c(SCC(=O)NCCc2ccccc2)nnc1-c1cccnc1 | inactive
O=[N+]([O-])c1ccc(N2CCN(CCOc3nonc3-c3ccccc3)CC2)c(Cl)c1 | inactive
Cc1ccc(S(=O)(=O)c2c(N)n(NC(=O)c3ccco3)c3nc4ccccc4nc23)cc1 | inactive

From PubChem BioAssay AID2401 (Southern Research Specialized Biocontainment Screening …, 2010)
